GAA850 FXN act – activators of GAA850 frataxin (FXN) promoter; HEK293 lucGAA850 FXN promoter luciferase reporter, 24 h; percent of 10 µM SAHA response; activation, % at 6 µM; hit rate 0.56% among 360,000; AID 540364;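 active means activation above the average of all compounds screened plus 3 SD, cutoff fixed separately per campaign, cut at about 7.5% in these data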
Wnt bcat act – activates Wnt/beta-catenin signaling in a reporter cell assay. activator, plate reader. activation, % at 9.35 µM. hit rate 1.2% among 300,000. AID 743398; in the data active means activation above about 30%, passing the limit was not always enough
esBAF inh – blocks esBAF chromatin remodeling in mouse ES cells. AID 602393. hit rate 2% among 350,000. Bmi1-luciferase knock-in reporter, 24 h; 100% = twice the neutral-well signal. reporter increase, % at 12.5 µM; in the data active means activation above about 40%;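 further: a rise in the Bmi1 reporter signal indicates esBAF inhibition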
MITF act – increases MITF-driven TRPM1 promoter luciferase signal; SK-MEL-5 TRPM1-promoter luciferase, 24 h; % of positive control, neutral wells = 0; hit rate 0.75% among 300,000; AID 588334; activation, % at 12.5 µM;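 active means mean activation of at least 80% with every replicate also reaching 80%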
GAA30 counter – counter-screen for GAA850 frataxin promoter activators: GAA30 promoter activation; shares compounds with GAA850 FXN act; HEK293 lucGAA30 FXN promoter luciferase, 24 h; DMSO = 0%, 5 µM ipriflavone = 100%; activation, % at 6 µM; hit rate 66% among 1,900;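 active means mean activation above the mean of solvent-only control wells plus 3 SD, cut at about 22% in these data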;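 further: counterscreen of GAA850 promoter hits where activity marks nonselective or luminescence artifacts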
GAA850 confirm – confirmation of GAA850 frataxin (FXN) promoter activators | shares compounds with GAA850 FXN act | HEK293 lucGAA850 FXN promoter luciferase reporter, 24 h; 100% = activation by SAHA | activation, % at 6 µM | hit rate 86% among 1,900;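 active means mean activation above a set limit taken from the primary screen, cut at about 8% in these data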
Large screens that a line does not name were inactive (follow-up assays come after a bar, where shown). Most compounds without a hit are left out; they make up all but 2.8% or so of the library.

O=C(c1ccco1)N1CCN(C(=S)Nc2cccc([N+](=O)[O-])c2)CC1	none (no result: esBAF inh)
O=C(OCC1CC(c2ccccc2Cl)=NO1)c1ccc(Br)cc1 (configuration not stated)	GAA850 FXN act 7.6 (no result: Wnt bcat act, esBAF inh) | GAA30 counter inactive | GAA850 confirm inactive
CC(C)CCOP(=O)(c1ccc(N(C)C)cc1)C(O)c1ccccc1 (configuration not stated)	GAA850 FXN act 8.2 (no result: esBAF inh) | GAA30 counter inactive | GAA850 confirm inactive
O=C(N(c1ccccn1)c1ccccn1)C12CC3CC(CC(Cl)(C3)C1)C2	GAA850 FXN act 8.4 | GAA30 counter inactive | GAA850 confirm inactive
Nc1ccc2nc(-c3ccccc3)c(-c3ccccc3)nc2c1	GAA850 FXN act 14.4 | GAA30 counter inactive | GAA850 confirm 11.3
Cc1ccc(NC(=O)c2oc3ccccc3c2NC(=O)C2CCCO2)cc1C (configuration not stated)	GAA850 FXN act 8.0, Wnt bcat act 47.3, MITF act 104.2 (no result: esBAF inh) | GAA30 counter 106.1 | GAA850 confirm 37.6
COc1cccc2sc(Nc3nnc(-c4cccs4)o3)nc12	GAA850 FXN act 7.7, Wnt bcat act 59.3 (no result: MITF act) | GAA30 counter 37.0 | GAA850 confirm 39.9
COc1ccccc1C1=NN(C(=S)Nc2ccccc2)C(c2ccco2)C1 (configuration not stated)	esBAF inh 56 (no result: Wnt bcat act)
C[C@@H]1CCCCO[C@@H](CN(C)S(=O)(=O)c2cn(C)cn2)[C@H](C)CN([C@H](C)CO)C(=O)c2cc(NC(=O)c3ccccc3)ccc2O1	none (no result: GAA850 FXN act, Wnt bcat act, MITF act)
CO[C@H]1CN(C)C(=O)c2cc(NC(=O)C3CCC3)ccc2OC[C@@H](C)N(Cc2ccncc2)C[C@@H]1C	none (no result: GAA850 FXN act, Wnt bcat act, MITF act)
CN(c1ccc(C(=O)NCCc2ccccc2)cc1)S(C)(=O)=O	none (no result: Wnt bcat act)
O=C(C[C@@H]1CC[C@H]2[C@@H](COC[C@@H](O)CN2C(=O)c2ccccc2)O1)N1CCc2ccccc2C1	none (no result: GAA850 FXN act, Wnt bcat act, MITF act)
Cc1nc(SCC(=O)c2cccs2)c2oc3ccccc3c2n1	GAA850 FXN act 7.6, Wnt bcat act 71 (no result: esBAF inh, MITF act) | GAA30 counter 101 | GAA850 confirm 39
O=C(C[C@@H]1CC[C@@H]2[C@H](COC[C@@H](O)CN2S(=O)(=O)c2ccc(F)cc2)O1)N[C@H]1CCN(Cc2ccccc2)C1	none (no result: GAA850 FXN act, Wnt bcat act, MITF act)
O=C(/C=C/c1ccccc1)CC(=O)c1ccccc1O	GAA850 FXN act 8.9 (no result: esBAF inh) | GAA30 counter 72 | GAA850 confirm 29
Cc1cc(Cl)n2c(nc3cc(F)c(F)cc32)c1C#N	GAA850 FXN act 14.7 (no result: esBAF inh) | GAA30 counter inactive | GAA850 confirm 29.0
C[C@@H]1CN([C@@H](C)CO)C(=O)Cc2cc(NC(=O)Nc3ccc(C(F)(F)F)cc3)ccc2O[C@@H]1CN(C)S(C)(=O)=O	none (no result: GAA850 FXN act, Wnt bcat act, MITF act)
O=C1CC(c2ccco2)Sc2nc3ccccc3n21 (configuration not stated)	GAA850 FXN act 8.3, Wnt bcat act 47 | GAA30 counter 84 | GAA850 confirm 22
COc1ccc(CN(C)C[C@@H]2Oc3c(NS(=O)(=O)c4ccc(C)cc4)cccc3C(=O)N([C@@H](C)CO)C[C@H]2C)cc1	none (no result: GAA850 FXN act, Wnt bcat act, MITF act)
CC(=O)N1[C@@H](CO)[C@H](c2ccc(-c3ccccc3)cc2)[C@@H]1CNC(=O)C1CC1	none (no result: GAA850 FXN act, Wnt bcat act, MITF act)
C/C(=N\O)c1sc(-c2ccccc2)nc1C	GAA850 FXN act 8.1, Wnt bcat act 64.5 (no result: esBAF inh) | GAA30 counter 122.8 | GAA850 confirm 34.4
O=C1c2ccccc2C(=O)N1CCCc1c[nH]c2ccccc12	none (no result: Wnt bcat act, esBAF inh)
OC1CCN(C(c2ccc3ncccc3c2)c2nnnn2C2CCCCC2)CC1 (configuration not stated)	GAA850 FXN act 7.8 | GAA30 counter inactive | GAA850 confirm inactive
COc1ccc(NC(=O)Nc2ccc3c(c2)CC(=O)N([C@H](C)CO)C[C@@H](C)[C@H](CN(C)Cc2ccc(C(=O)O)cc2)O3)cc1	none (no result: GAA850 FXN act, Wnt bcat act, MITF act)
Cc1nc2ccccc2c(=O)n1/N=C/c1ccc(N(C)C)cc1	none
O=c1[nH]nc(CNc2ccc(OC(F)(F)F)cc2)c2ccccc12	GAA850 FXN act 9.0 | GAA30 counter 40 | GAA850 confirm 20
C[C@H]1CN([C@@H](C)CO)C(=O)c2cccc(NS(=O)(=O)c3ccc(Cl)cc3)c2O[C@@H]1CN(C)C(=O)Nc1ccc(C(F)(F)F)cc1	none (no result: GAA850 FXN act, Wnt bcat act, MITF act)
C[C@H](CO)N1C[C@H](C)[C@@H](CN(C)S(=O)(=O)c2cccs2)OCCCC[C@H](C)Oc2ccc(NC(=O)Nc3cccc4ccccc34)cc2C1=O	none (no result: GAA850 FXN act, Wnt bcat act, MITF act)
COc1ccc(-c2nnc(SCc3ccccc3F)o2)cc1	none (no result: Wnt bcat act, esBAF inh)
Nc1cccc2nc3ccccc3cc12	GAA850 FXN act 19 | GAA30 counter inactive | GAA850 confirm 101
C=CCn1nnc2sc3c(c2c1=O)CCC(C)C3 (configuration not stated)	GAA850 FXN act 8.7 (no result: Wnt bcat act, esBAF inh) | GAA30 counter 71 | GAA850 confirm 30
Cc1ccc(CCN2C(=O)CCC2(C)C(=O)NC2CCCC2)cc1 (configuration not stated)	GAA850 FXN act 15 (no result: MITF act) | GAA30 counter inactive | GAA850 confirm inactive
CCOC(=O)c1sc(-c2ccccc2)cc1N	GAA850 FXN act 8.9, Wnt bcat act 53.8, esBAF inh 67.1 (no result: MITF act) | GAA30 counter 86.6 | GAA850 confirm 23.2
COc1ccc(CN(C(=O)c2cc3ccccc3oc2=O)C2CCCC2)cc1	none (no result: esBAF inh)
CNc1ncc(C(=O)c2ccc(-c3ccccc3)cc2)s1	Wnt bcat act 41.4 (no result: esBAF inh)
CN(C)C(=O)CCC(=O)N1CCCC(C(=O)c2ccc3c4c(cccc24)CC3)C1 (configuration not stated)	GAA850 FXN act 10 | GAA30 counter 44 | GAA850 confirm 13
O=C(O)c1cnn(-c2nc(-c3cccc(F)c3)cs2)c1C(F)(F)F	none (no result: esBAF inh)
CO[C@@H]1CN(C)C(=O)c2cc(NC(=O)c3ccccc3F)ccc2OC[C@@H](C)NC[C@@H]1C	none (no result: GAA850 FXN act, Wnt bcat act, MITF act)
COc1ccc2[nH]c3c(C)c4ccncc4c(C)c3c2c1	GAA850 FXN act 12 | GAA30 counter inactive | GAA850 confirm 64
C[C@@H]1CN([C@H](C)CO)C(=O)c2cc(NS(=O)(=O)c3ccc(F)cc3)ccc2O[C@H]1CN(C)C(=O)Nc1ccc(C(F)(F)F)cc1	none (no result: GAA850 FXN act, Wnt bcat act, MITF act)
CCOc1cccc(Nc2cc3n(c(=O)n2)CCc2cc(OC)c(OC)cc2-3)c1	GAA850 FXN act 9.6 (no result: Wnt bcat act, MITF act) | GAA30 counter inactive | GAA850 confirm 12.1
CCOC(=O)c1sc(Nc2ccc(C)cc2C)nc1C	none
OCC1OC(n2cnc3c(NC4CCCC4)ncnc32)C(O)C1O (configuration not stated)	GAA850 FXN act 12.0 | GAA30 counter 38.8 | GAA850 confirm 20.2
CO[C@H]1CN(C)C(=O)c2cc(NC(=O)C3CC3)ccc2OC[C@@H](C)N(Cc2cccnc2)C[C@@H]1C	none (no result: GAA850 FXN act, Wnt bcat act, MITF act)
C[C@@H]1CCCCO[C@H](CN(C)C(=O)CCC(F)(F)F)[C@H](C)CN([C@@H](C)CO)C(=O)c2cc(NC(=O)Cc3ccccc3)ccc2O1	none (no result: GAA850 FXN act, Wnt bcat act, MITF act)
O=C(C[C@@H]1CC[C@@H]2[C@H](COC[C@H](O)CN2Cc2ccccc2)O1)N[C@H]1CCN(Cc2ccccc2)C1	none (no result: GAA850 FXN act, Wnt bcat act, MITF act)
COCC#Cc1ccc2c(c1)O[C@H](CN(C)Cc1ccc(F)cc1)[C@H](C)CN([C@H](C)CO)S2(=O)=O	none (no result: GAA850 FXN act, Wnt bcat act, MITF act)
